Results from PubChem BioAssay.
Unmarked numbers belong to inactive results. The source made the active and inactive calls. Unless noted, no stated cut-off is given here; in the data, active means inhibition above about 33%; inactive means the rest.

Target: Steroidogenic factor 1 (Homo sapiens) (UniProt Q13285)
Assay: SF1 (NR5A1) inverse agonists, counter-screen for LRH-1 inverse agonist project, cell-based, luminescence, high throughput (AID 651614; in the data active means inhibition above about 44%;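 further: cells cotransfected with StAR promoter reporter and SF1 expression vector; 0% = vehicle on cells with receptor and 100% = vehicle on cells lacking receptor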)
Conditions: cell-based SF1 luciferase reporter, at 3.6 µM, active compounds read high

Steroidogenic factor 1 (Homo sapiens), sequence (Q13285 whole entry, looked up): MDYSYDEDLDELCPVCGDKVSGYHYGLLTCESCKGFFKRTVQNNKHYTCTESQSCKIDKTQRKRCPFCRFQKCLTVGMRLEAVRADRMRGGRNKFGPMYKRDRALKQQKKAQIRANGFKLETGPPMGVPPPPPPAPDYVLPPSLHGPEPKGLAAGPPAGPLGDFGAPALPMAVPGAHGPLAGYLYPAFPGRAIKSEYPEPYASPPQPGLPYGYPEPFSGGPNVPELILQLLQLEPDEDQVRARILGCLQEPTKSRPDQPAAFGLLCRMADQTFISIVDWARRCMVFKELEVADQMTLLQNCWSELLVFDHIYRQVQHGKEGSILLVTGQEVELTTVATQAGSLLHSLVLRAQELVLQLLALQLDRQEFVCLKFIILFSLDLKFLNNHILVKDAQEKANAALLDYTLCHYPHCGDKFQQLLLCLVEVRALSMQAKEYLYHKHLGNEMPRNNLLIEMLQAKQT

For `Cc1cc(C)c2nc(-c3cccnc3)cc(C(=O)NC(C)c3cnn(C)c3C)c2c1` (stereo not drawn), which inhibition is on record?
Its inhibition is 50.9% (active).

Which inhibition does the source give for `O=C(NNc1ccccc1)C(=O)NNS(=O)(=O)c1ccc([N+](=O)[O-])cc1` here?
Its inhibition is 27.1%.

For `CCOc1ccc(NC(=O)CN2C(=O)NC(C)(c3ccc(OC(F)F)cc3)C2=O)cc1` (stereo not drawn), which inhibition is on record?
The inhibition was 59.2% (active).

For `COc1ccc(C(=O)N/N=C(\c2ccccc2)c2ccccn2)cc1`, which inhibition is on record?
The inhibition was 84.9% (active).

Which inhibition does the source give for `CN(C)c1ccc(NC(=O)CN2CCC(NC(=O)C3CCCCC3)CC2)cc1` here?
Its inhibition is 54.1% (active).

For `O=C1CC(c2cccc([N+](=O)[O-])c2)c2ccc3ccccc3c2N1` (stereo not drawn), which inhibition is on record?
The inhibition was 39.5%.

Which inhibition does the source give for `COC(=O)c1c(NC(=O)c2cccc(N3C(=O)CCC3=O)c2)sc2c1CCN(C(C)=O)C2` here?
The inhibition was 49.8% (active).

Which inhibition does the source give for `Cc1cc(C)c2c(C)c(C(=O)NCc3ccncc3)oc2c1` here?
The inhibition was 38.3%.

Which inhibition does the source give for `Cc1cc(C(=O)CSc2nnnn2C)c(C)n1CCc1ccc(F)cc1` here?
Its inhibition is 48% (active).

With `O=C(COc1ccc2c(-c3ccccc3)cc(=O)oc2c1)NCCCn1ccnc1` as the molecule, how does the inhibition read?
Its inhibition is 39%.

For `CCOCC(=O)Nc1cccc(C(=O)OCC)c1`, which inhibition is on record?
Its inhibition is 28.2%.

With `COc1ccc(C2=Nn3c(nnc3-c3ccccc3OC)SC2)cc1OC1CCOC1` (stereo not drawn) as the molecule, how does the inhibition read?
The inhibition was 71.1% (active).

With `O=C(Nc1ccc(Oc2ccccc2)cc1)c1csc([C@H]2C[C@H](O)[C@@H](CO)O2)n1` as the molecule, how does the inhibition read?
Its inhibition is 61.1% (active).

Which inhibition does the source give for `CCOC(=O)c1c(N)n(CCOC(=O)c2cccs2)c2nc3ccccc3nc12` here?
Its inhibition is 23.7%.

With `O=C(Cc1cccs1)N/N=C\c1ccc([N+](=O)[O-])s1` as the molecule, how does the inhibition read?
Its inhibition is 56.4% (active).

With `CC(C)NC(=O)N1Cc2cc(C(=O)NC3CCCCC3)nc(-c3cccc(-c4cccnc4)c3)c2[C@@H]1CCO` as the molecule, how does the inhibition read?
Its inhibition is 62.5% (active).

For `Cc1ccc(C)c(NC(=O)CSc2nc3[nH]ncc3c(=O)[nH]2)c1`, which inhibition is on record?
Its inhibition is 56% (active).

Which inhibition does the source give for `CCc1c(C)nc(SCC(=O)Nc2ccc3c(c2)OCCO3)[nH]c1=O` here?
Its inhibition is 54.7% (active).

Which inhibition does the source give for `CC(C)(Oc1ccc(Cl)cc1)C(=O)OCC(=O)NCCc1ccccc1` here?
The inhibition was 46.8% (active).

With `CC1CCCN(c2cc(N(C)CCO)c([N+](=O)[O-])c3nonc23)C1` (stereo not drawn) as the molecule, how does the inhibition read?
The inhibition was 43.2% (active).

For `Cc1ccccc1OCC(=O)N/N=C/c1ccc([N+](=O)[O-])o1`, which inhibition is on record?
The inhibition was 60% (active).

Which inhibition does the source give for `O=C(CN1C(=O)C(c2ccc(F)cc2)=NC12CCCC2)Nc1ccc(F)cc1` here?
The inhibition was 49.4% (active).

With `O=NN(CCc1ccncc1)c1ccc(OCc2ccccc2)cc1` as the molecule, how does the inhibition read?
Its inhibition is 66.6% (active).

With `COc1ccc(NC(=O)CN2C(=O)NC3(CCCC3)C2=O)cc1` as the molecule, how does the inhibition read?
Its inhibition is 47.5% (active).

With `Cc1cc(C)nc(NC(=O)c2ccc([N+](=O)[O-])o2)n1` as the molecule, how does the inhibition read?
Its inhibition is 53.4% (active).

For `COc1ccc(-c2cc(NC=O)c3ncc(-c4ccc(C(C)=O)cc4)n3c2)cn1`, which inhibition is on record?
The inhibition was 59% (active).

For `Cc1cc2oc(=O)cc(C)c2cc1NC(=O)CCl`, which inhibition is on record?
The inhibition was 57.7% (active).

For `Cc1onc(-c2ccccc2Cl)c1-c1nc(-c2ccncc2)no1`, which inhibition is on record?
Its inhibition is 52.9% (active).

With `CS(=O)(=O)c1ccc2nc(NC(=O)C3CC(=O)N(c4ccccc4)C3)sc2c1` (stereo not drawn) as the molecule, how does the inhibition read?
The inhibition was 55.9% (active).

With `CC(Cl)C(=O)Nc1ncc(C(F)(F)F)cc1Cl` (stereo not drawn) as the molecule, how does the inhibition read?
Its inhibition is 51.3% (active).

For `CC1CCCC(C)N1C(=O)COC(=O)Cc1ccc(F)cc1` (stereo not drawn), which inhibition is on record?
Its inhibition is 44.5% (active).

With `CCN(CC)S(=O)(=O)c1cccc(NC(=O)CNc2cccc(S(=O)(=O)N3CCCC3)c2)c1` as the molecule, how does the inhibition read?
Its inhibition is 59.8% (active).

With `Cc1cc(OCC(=O)Nc2cccnc2)c2c(C)c(C)c(=O)oc2c1` as the molecule, how does the inhibition read?
The inhibition was 52.8% (active).

For `O=C(Nc1cccc(NC(=O)c2ccc([N+](=O)[O-])o2)c1)c1ccco1`, which inhibition is on record?
The inhibition was 70.5% (active).

For `C#CCN(C[C@@H]1[C@@H](OC(=O)NCc2ccc(OC)c(OC)c2)[C@@H](OC(=O)NCc2ccc(OC)c(OC)c2)Cn2c(=O)ccc(=O)n21)S(=O)(=O)c1ccc(C)cc1`, which inhibition is on record?
Its inhibition is 35.7%.

With `CCCCOCCCNc1ncnc2c1[nH]c1ccccc12` as the molecule, how does the inhibition read?
Its inhibition is 53.6% (active).

For `O=C(COC(=O)Cc1ccc(F)cc1)NCCc1ccccc1`, which inhibition is on record?
Its inhibition is 36.3%.

For `O=C(NCc1ccco1)c1nn(-c2ccccc2)c(=O)c2ccccc12`, which inhibition is on record?
The inhibition was 53.4% (active).

Which inhibition does the source give for `COc1cc2c(cc1OC)CN(C(=O)CN1CCN(S(=O)(=O)c3ccc(C)c(C)c3)CC1)CC2` here?
The inhibition was 45% (active).

System: not listed separately
Assay: VP16 transactivation reporter inhibitors, counter-screen for LRH-1 inverse agonist project, cell-based, luminescence, high throughput (AID 651615)
Conditions: Gal4-VP16 luciferase reporter cells, at 3.6 µM, active compounds read high

For `Cc1cc(C)c2nc(-c3cccnc3)cc(C(=O)NC(C)c3cnn(C)c3C)c2c1` (stereo not drawn), which inhibition is on record?
Its inhibition is -13.5%.

Which inhibition does the source give for `O=C(NNc1ccccc1)C(=O)NNS(=O)(=O)c1ccc([N+](=O)[O-])cc1` here?
The inhibition was 20.1%.

For `CCOc1ccc(NC(=O)CN2C(=O)NC(C)(c3ccc(OC(F)F)cc3)C2=O)cc1` (stereo not drawn), which inhibition is on record?
Its inhibition is -30.5%.

Which inhibition does the source give for `COc1ccc(C(=O)N/N=C(\c2ccccc2)c2ccccn2)cc1` here?
The inhibition was 60.4% (active).

Which inhibition does the source give for `CN(C)c1ccc(NC(=O)CN2CCC(NC(=O)C3CCCCC3)CC2)cc1` here?
Its inhibition is -3.68%.

For `O=C1CC(c2cccc([N+](=O)[O-])c2)c2ccc3ccccc3c2N1` (stereo not drawn), which inhibition is on record?
Its inhibition is 9.31%.

For `COC(=O)c1c(NC(=O)c2cccc(N3C(=O)CCC3=O)c2)sc2c1CCN(C(C)=O)C2`, which inhibition is on record?
Its inhibition is -30.4%.

For `Cc1cc(C)c2c(C)c(C(=O)NCc3ccncc3)oc2c1`, which inhibition is on record?
The inhibition was 7.5%.

For `Cc1cc(C(=O)CSc2nnnn2C)c(C)n1CCc1ccc(F)cc1`, which inhibition is on record?
The inhibition was -3.7%.

For `O=C(COc1ccc2c(-c3ccccc3)cc(=O)oc2c1)NCCCn1ccnc1`, which inhibition is on record?
The inhibition was -19.5%.

Which inhibition does the source give for `CCOCC(=O)Nc1cccc(C(=O)OCC)c1` here?
The inhibition was 2.72%.

Which inhibition does the source give for `COc1ccc(C2=Nn3c(nnc3-c3ccccc3OC)SC2)cc1OC1CCOC1` (stereo not drawn) here?
Its inhibition is 19.3%.

With `O=C(Nc1ccc(Oc2ccccc2)cc1)c1csc([C@H]2C[C@H](O)[C@@H](CO)O2)n1` as the molecule, how does the inhibition read?
The inhibition was 54.4% (active).

Which inhibition does the source give for `CCOC(=O)c1c(N)n(CCOC(=O)c2cccs2)c2nc3ccccc3nc12` here?
Its inhibition is -11.6%.

For `O=C(Cc1cccs1)N/N=C\c1ccc([N+](=O)[O-])s1`, which inhibition is on record?
Its inhibition is 12.6%.

With `CC(C)NC(=O)N1Cc2cc(C(=O)NC3CCCCC3)nc(-c3cccc(-c4cccnc4)c3)c2[C@@H]1CCO` as the molecule, how does the inhibition read?
The inhibition was -0.48%.

For `Cc1ccc(C)c(NC(=O)CSc2nc3[nH]ncc3c(=O)[nH]2)c1`, which inhibition is on record?
Its inhibition is 7.57%.

For `CCc1c(C)nc(SCC(=O)Nc2ccc3c(c2)OCCO3)[nH]c1=O`, which inhibition is on record?
The inhibition was -6.83%.

Which inhibition does the source give for `CC(C)(Oc1ccc(Cl)cc1)C(=O)OCC(=O)NCCc1ccccc1` here?
Its inhibition is 4.06%.

For `CC1CCCN(c2cc(N(C)CCO)c([N+](=O)[O-])c3nonc23)C1` (stereo not drawn), which inhibition is on record?
The inhibition was 14.8%.

Which inhibition does the source give for `Cc1ccccc1OCC(=O)N/N=C/c1ccc([N+](=O)[O-])o1` here?
Its inhibition is 9.63%.

With `O=C(CN1C(=O)C(c2ccc(F)cc2)=NC12CCCC2)Nc1ccc(F)cc1` as the molecule, how does the inhibition read?
Its inhibition is 38.4% (active).

Which inhibition does the source give for `O=NN(CCc1ccncc1)c1ccc(OCc2ccccc2)cc1` here?
The inhibition was 50.5% (active).

Which inhibition does the source give for `COc1ccc(NC(=O)CN2C(=O)NC3(CCCC3)C2=O)cc1` here?
Its inhibition is -17.1%.

For `Cc1cc(C)nc(NC(=O)c2ccc([N+](=O)[O-])o2)n1`, which inhibition is on record?
Its inhibition is -11.8%.

For `COc1ccc(-c2cc(NC=O)c3ncc(-c4ccc(C(C)=O)cc4)n3c2)cn1`, which inhibition is on record?
The inhibition was -15.1%.

Which inhibition does the source give for `Cc1cc2oc(=O)cc(C)c2cc1NC(=O)CCl` here?
The inhibition was -57.1%.

With `Cc1onc(-c2ccccc2Cl)c1-c1nc(-c2ccncc2)no1` as the molecule, how does the inhibition read?
The inhibition was 18.2%.

For `CS(=O)(=O)c1ccc2nc(NC(=O)C3CC(=O)N(c4ccccc4)C3)sc2c1` (stereo not drawn), which inhibition is on record?
Its inhibition is 11.3%.

With `CC(Cl)C(=O)Nc1ncc(C(F)(F)F)cc1Cl` (stereo not drawn) as the molecule, how does the inhibition read?
The inhibition was -7.63%.

With `CC1CCCC(C)N1C(=O)COC(=O)Cc1ccc(F)cc1` (stereo not drawn) as the molecule, how does the inhibition read?
The inhibition was 3.23%.

Which inhibition does the source give for `CCN(CC)S(=O)(=O)c1cccc(NC(=O)CNc2cccc(S(=O)(=O)N3CCCC3)c2)c1` here?
The inhibition was 49.5% (active).

Which inhibition does the source give for `Cc1cc(OCC(=O)Nc2cccnc2)c2c(C)c(C)c(=O)oc2c1` here?
Its inhibition is -34.7%.

Which inhibition does the source give for `O=C(Nc1cccc(NC(=O)c2ccc([N+](=O)[O-])o2)c1)c1ccco1` here?
Its inhibition is -8.09%.

For `C#CCN(C[C@@H]1[C@@H](OC(=O)NCc2ccc(OC)c(OC)c2)[C@@H](OC(=O)NCc2ccc(OC)c(OC)c2)Cn2c(=O)ccc(=O)n21)S(=O)(=O)c1ccc(C)cc1`, which inhibition is on record?
Its inhibition is 10.2%.

For `CCCCOCCCNc1ncnc2c1[nH]c1ccccc12`, which inhibition is on record?
Its inhibition is 42.3% (active).

Which inhibition does the source give for `O=C(COC(=O)Cc1ccc(F)cc1)NCCc1ccccc1` here?
The inhibition was -0.51%.

With `O=C(NCc1ccco1)c1nn(-c2ccccc2)c(=O)c2ccccc12` as the molecule, how does the inhibition read?
The inhibition was -14.1%.

For `COc1cc2c(cc1OC)CN(C(=O)CN1CCN(S(=O)(=O)c3ccc(C)c(C)c3)CC1)CC2`, which inhibition is on record?
The inhibition was 16.1%.
